A number with no mark means an inactive call. The rule behind the calls is not given here.
Target: VTCN1, Q7Z7D3
Sequence (Q7Z7D3 whole entry): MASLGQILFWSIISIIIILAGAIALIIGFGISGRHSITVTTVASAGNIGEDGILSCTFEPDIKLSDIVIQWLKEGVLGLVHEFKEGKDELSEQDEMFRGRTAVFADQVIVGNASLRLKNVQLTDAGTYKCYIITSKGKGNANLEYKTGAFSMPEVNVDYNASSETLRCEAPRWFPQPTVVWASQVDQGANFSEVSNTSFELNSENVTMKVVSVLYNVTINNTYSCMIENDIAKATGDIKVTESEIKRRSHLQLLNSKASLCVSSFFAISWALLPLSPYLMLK

Binder	binding in a display sort
design_602_0a1f3d3d-7d26-454b-9b34-ebe8ef9bc7d4_1646_dldesign_0_cycle1_af2pred (protein) SEFKKKAKLISEAELLINRMAALSPEAAAGAKAILKLAEGGKQEEAEKKIKEIKAASPEEATKLAIEVGKKVAAE	not found
design_602_0a1f3d3d-7d26-454b-9b34-ebe8ef9bc7d4_1603_dldesign_0_cycle1_af2pred (protein) KNTLEKAAEAIQAYREEATAYAKEISKKEGKEAGEKAYEEFKKKVKELIALAKADPEAGLKEATKLLEELKAK	not found
design_603_0b98da89-d791-4423-9b2d-fd1b7292da18_519_dldesign_0_cycle1_af2pred (protein) AAAQEEARKAAERAAKIMRRRGERTGDLEKAEEAAKRVAAALAEGRAAGSAAMAEALEEFAELEYEKRKEEKKKKEEALE	not found
design_602_0a1f3d3d-7d26-454b-9b34-ebe8ef9bc7d4_1736_dldesign_0_cycle1_af2pred (protein) DLKEKVEKAEKILKKRKEKLEKAKEKGPKEAKKEAALAKEQMENLIEALKKILEEAKDDPETKAKAEKVIEEAKKLKEEAEKLEKE	not found
design_603_0b98da89-d791-4423-9b2d-fd1b7292da18_594_dldesign_0_cycle1_af2pred (protein) SMEEEAKKKLEEVKKEAEKVKKEAEKALKEAKATDKAKGLAAMAKVAAKAHEVRAEGDYYGKYDPEAAKIGKEVMEYVRAKAKEIEA	not found
design_603_0b98da89-d791-4423-9b2d-fd1b7292da18_74_dldesign_0_cycle1_af2pred (protein) KEKVKKLEEEAIKALKELSKYRDNPEKAAEYAEKLYEKAFEMGIPLSIASRAAKLAKEGEEGAKEGVKLIKEEAKKVIEE	not found
design_602_0a1f3d3d-7d26-454b-9b34-ebe8ef9bc7d4_1947_dldesign_0_cycle1_af2pred (protein) ATEEEVKAAVRETIKAAKKYVEAGGDAKEAAEIAHKAQEAKAEGIASGKLDEAYAKVKKLAEEAKAKAEEVEK	not found
design_602_0a1f3d3d-7d26-454b-9b34-ebe8ef9bc7d4_1707_dldesign_0_cycle1_af2pred (protein) AAAAEAFGKELAAMLDEAYDKSTEDLEKAKEVLAKLKAKAEAAPAEVAEYAKKALKTAKSIEDSIEIEEKLKK	not found
design_603_0b98da89-d791-4423-9b2d-fd1b7292da18_1193_dldesign_0_cycle1_af2pred (protein) GEEEKLKELIKKTEELAEGTEKLAKKVSEKYPEFEEELKKAAEEAKKAAEEAKKNPEKAPEQYKKVNEKNFEVQQLRAEGKYKS	not found
design_602_0a1f3d3d-7d26-454b-9b34-ebe8ef9bc7d4_1408_dldesign_0_cycle1_af2pred (protein) AAAAAAAAKAALDLAKEQLKKAKEYKELAKKYKEEGNISKANSAEADAINAAHAAIVAATKAAADPKYAAEAKKVKDEAEKLEKEVLE	not found
design_603_0b98da89-d791-4423-9b2d-fd1b7292da18_1094_dldesign_0_cycle1_af2pred (protein) GKEEAEKKLKEAKEKVEEMEKKAKEIEENAKELSAEEIEKIAEEMRKEGEEAIKKAEEADPEKGKEIRKKASEAVHKIREAIAEAKA	not found
design_603_0b98da89-d791-4423-9b2d-fd1b7292da18_227_dldesign_0_cycle1_af2pred (protein) DKLKEKAEKLKKEVEEEMKKMKKLVKEGKEEEAKAEAKKTKEIAEKAEKAGEEAIEKGDEESKKAGRDALATAERAKQAAKAVIK	not found
design_603_0b98da89-d791-4423-9b2d-fd1b7292da18_39_dldesign_0_cycle1_af2pred (protein) EETFKKAVEELLKIAKEVYKKDPKAGSAAAGEIYRGKAEYEATGNLEVGVEELQKAAEIIKKADKELGEKAKKIVEEAKKK	not found
design_602_0a1f3d3d-7d26-454b-9b34-ebe8ef9bc7d4_1819_dldesign_0_cycle1_af2pred (protein) GSAIMDAQAKAVEIRTEAEKLAKEYKDLPTAKDFKKAAEIAREALKNGEEAIELSKKAEELLEKAKKKLKEELEKK	not found
design_602_0a1f3d3d-7d26-454b-9b34-ebe8ef9bc7d4_1768_dldesign_0_cycle1_af2pred (protein) EEKERAKKFGEGYGEAQLDLAESAMKKATKPEEVKKAAETAAERARKRAKEGTPEEAEELLKAAEKIEKLGKEYLAKL	not found
design_603_0b98da89-d791-4423-9b2d-fd1b7292da18_78_dldesign_0_cycle1_af2pred (protein) MSENVKFASELIRKVVKEAKKIGKEKGASEEAKKKAIEEVAKAIDKISEAAQKGDKEKAKAIAEEAIKKIKKILEEGA	not found
design_602_0a1f3d3d-7d26-454b-9b34-ebe8ef9bc7d4_2169_dldesign_0_cycle1_af2pred (protein) SAFEILKVIEEKAKEVYEITKEENPKIAKKIAAAAYTAGVALGAGDEEEAKKVIEKGKALADKEGAEKGKKALEEAVEEVKKKAKE	not found
design_603_0b98da89-d791-4423-9b2d-fd1b7292da18_614_dldesign_0_cycle1_af2pred (protein) DEYVKKAKEAIKKAKEYVEEAKKYAEKGDIENAIKSVQKAQEEISAAYFYADQALKLDPEKGKKLKEEAEKVKEELEKVKEYIKAK	not found
design_603_0b98da89-d791-4423-9b2d-fd1b7292da18_572_dldesign_0_cycle1_af2pred (protein) SEKEEYLKKAKEEMEKLKAEILELMKKGNEYLPEASKLMAEMREIGAEAAFYVGPEADELRKKIMGEVLEAAKKYSG	not found

Binder	binding in a display sort
design_602_0a1f3d3d-7d26-454b-9b34-ebe8ef9bc7d4_1422_dldesign_0_cycle1_af2pred (protein) DAFLKEAEKLKKKLTEELKKLKEEAKKLTPEVQKKVLEEVKEAEEALKKALELAKKGDKKEAGKAAQEALEKLAEARWLVNKAK	not found
design_603_0b98da89-d791-4423-9b2d-fd1b7292da18_1163_dldesign_0_cycle1_af2pred (protein) MEALKEIKELMKKAEEEAKKLAKSMGVEGAKEGLKVAEKYFSSIFDIAIEKLTPEEAKEALDIANKAAKEIKDYIDKAIAEK	not found
design_603_0b98da89-d791-4423-9b2d-fd1b7292da18_403_dldesign_0_cycle1_af2pred (protein) AAAAEERAAGLAGRARVLEKSGLRLAKLNPEQGELLAEFLREEAEADPIGAPHFRAAADRLLAEVRKYKE	not found
design_603_0b98da89-d791-4423-9b2d-fd1b7292da18_996_dldesign_0_cycle1_af2pred (protein) SAAEERRKKGLELAEKRYAELEKLAKETEELNPELGKEAKKEAEEAKKYYEKAAEAPDSEVIDYVAKANEKRIKAEKLYKKAK	not found
design_603_0b98da89-d791-4423-9b2d-fd1b7292da18_1132_dldesign_0_cycle1_af2pred (protein) EEEASKKAREDADKISKEQKKIKENAKAAKAGTPEEAKAKYEEAKKAAEEIKKIDPDLGTFVLNNIKKWYA	not found
design_603_0b98da89-d791-4423-9b2d-fd1b7292da18_386_dldesign_0_cycle1_af2pred (protein) EKEEIIKRAKEAAERMKELAKKDPKYAEDAKKGKEVAEKAIEKAKESDKSLASAEALAESLELAVEYLEKKLKE	not found
design_603_0b98da89-d791-4423-9b2d-fd1b7292da18_10_dldesign_0_cycle1_af2pred (protein) EKEKEELRKELLEKYEEVKKAVEEALKNASNPEVQAELAKVVHEFQELAAEVGAKYPEIAEEAKKLRKEAIEEAKKAVEKSK	not found
design_603_0b98da89-d791-4423-9b2d-fd1b7292da18_1135_dldesign_0_cycle1_af2pred (protein) SEELKELAKAVLEEFSKKVHELYELAAEKDKETSKKIKELAKKAAEYGKKAVEDYLKGEKKEEGEKYKKEAEKYFEEAKKLAE	not found
design_603_0b98da89-d791-4423-9b2d-fd1b7292da18_768_dldesign_0_cycle1_af2pred (protein) KAFQAYNSSKALADNNVAVAKKLAEKGKLEEAEKAAKEGLERLKARAERLKGDPEAYKAAMKALEEYEKRAKEVVEEGKKAK	not found
design_603_0b98da89-d791-4423-9b2d-fd1b7292da18_450_dldesign_0_cycle1_af2pred (protein) MKKEEELKAKYKKAKELVEEKYKRAKEVVKNGTVEQGLAAAESLLEFGKHAGKSLEKAGDKEGGKEVKELAEKYYKELKEEAEKKA	not found
design_602_0a1f3d3d-7d26-454b-9b34-ebe8ef9bc7d4_1428_dldesign_0_cycle1_af2pred (protein) EEEEKKKKEYVEKIKKALKEVKEAGKKGTEEQKKLAAETADKLYELKAIAEFSNAEEAEKYAEKAEKLAKETLKKIKK	not found
design_602_0a1f3d3d-7d26-454b-9b34-ebe8ef9bc7d4_1719_dldesign_0_cycle1_af2pred (protein) GLAEEYKKKAEEAEEKAFNSKNVEAAYYYLKASQYYNAAAIYTKKGEEYLEKAKESYEKGKEYEKKGEEIEKK	not found
design_603_0b98da89-d791-4423-9b2d-fd1b7292da18_573_dldesign_0_cycle1_af2pred (protein) EELLKGAEEIKKKAEEVVKEIKKINPKLGEEAEKELKEAEKEGKKETPAVYIQKMQEALTYAKSLLIKAKKE	not found
design_603_0b98da89-d791-4423-9b2d-fd1b7292da18_754_dldesign_0_cycle1_af2pred (protein) NDEEAKQKLAEAAAKLHEAAALAEYEGDEELAKKAREAAKELKAAAADPSLTAEEKAKLAEEAKKKAEEIIKKVEEK	not found
design_603_0b98da89-d791-4423-9b2d-fd1b7292da18_819_dldesign_0_cycle1_af2pred (protein) SAKEKASAALRAVATAAARDAKKRFPKIDKETANEFQKARMYAADPNEVAKGIEHLKAAAAKLGEIGKEYIAAADKVAALL	not found
design_602_0a1f3d3d-7d26-454b-9b34-ebe8ef9bc7d4_1801_dldesign_0_cycle1_af2pred (protein) GKLVEEAKKALEEAKALAAKNPELAKMAEAALERFEKSLRAGLAAADGLASTAAKLGAEDPENAKLAELAGKAAELLFEAI	not found
design_602_0a1f3d3d-7d26-454b-9b34-ebe8ef9bc7d4_1902_dldesign_0_cycle1_af2pred (protein) DEKKKNLLRAAALTLEEAIEALDTDKNWGAALARSAARYAEEAGDEETAAIAREAAELAAAGGPEVAPEAKALLKEAAERLKKKI	not found
design_603_0b98da89-d791-4423-9b2d-fd1b7292da18_215_dldesign_0_cycle1_af2pred (protein) MTEEEERALVRGAYRAAVEAAKDPANAADYLAKSKALADELIAKGSKKAIASAAFKLEGVAEAAAKDPATAEVAKAANATAKRLNAAL	not found
design_603_0b98da89-d791-4423-9b2d-fd1b7292da18_202_dldesign_0_cycle1_af2pred (protein) GSATVDALEKALDAREELLRLAKELPPERAELAEKLRAAAEELRETIRRAQKLSPEEGAALITAAAEKARALAKEVKAA	not found
